Experimental findings from PubChem BioAssay (NCI) are described below.

About 83,000 compounds went through this panel and 20% of them were active in at least one assay; those are over-represented in the sample as a whole.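 The endpoint reported here, percent growth, reads 100 for growth as untreated, 0 for no net growth and -100 for all cells dead.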 Unmarked numbers belong to inactive results. Active and inactive are the calls of the source.

In this experiment the test system is HS 578T breast. The experiment is described as follows: NCI-60 one-dose screen, 48 h (100 = growth as untreated, 0 = no growth, -100 = all killed). Particulars: 10 µM unless noted. The method, then:
Growth inhibition of the HS 578T human tumor cell line is measured as a screen for anti-cancer activity. Cells are grown in 96 well plates and exposed to the test compound for 48 hours. Compounds are tested at a single concentration, which is 10^-5 M for most compounds. The reported endpoint is percent growth (GI% or GIPRCNT), where numbers from 0 - 100% represent growth inhibition, and numbers from -100% - 0 represent cell death. For example, a value of 40 represents 60% growth inhibition. A value of 0 means no net growth occurred over the course of the experiment. A value of -40 indicates 40% of cells at the beginning of the experiment died by the end of the experiment. A value of -100 means all cells are dead at the end of the experiment.
NCI-60 Human Tumor Cell Lines Screen was performed using the standard one-dose NCI protocol, which is described in more detail at https://dtp.cancer.gov/discovery_development/nci-60/default.htm.
Compounds with GIPRCNT values below 10 were considered active. Activity score was based on GIPRCNT using the following formula: […]
Score is 0 for GIPRCNT values of 100 or above, 50 for GIPRCNT values of 0, and 100 for GIPRCNT values of -100.
In the case of `CCCCC1COc2cccc3c2N1C=C/C3=C\C(=O)n1ccc2ccccc21` (stereo not given), the growth was 88%. Turning to `COc1cc(NN=C(c2ccc(O)cc2)c2ccc(O)cc2)c([N+](=O)[O-])cc1[N+](=O)[O-]`, the growth is 93.8%. Regarding `CC(=O)O.CC(=O)O.O.[Fe]`, the growth was 93.2%. `COc1ccc(OC)c([N+](=O)[O-])c1C(=O)CNC(C)=O`: the growth is -2.16% (active).

With `CN(C)c1ccc(N=Nc2ccc3ccccc3c2)cc1`, the growth is 98.4%. As for `CC(C)CCSC1=CC(=O)c2ccccc2C1=O`, the figure is 74%; as for `CN(C)CCCNc1nc(-c2cccc(C(Cl)(Cl)Cl)c2)nc(C(Cl)(Cl)Cl)n1`, 91.8%; as for `Nc1nc(Nc2ccccc2)c2ncn(Cc3ccc4c(c3)OCO4)c2n1`, 42.8%. On to `O=C(NCCO)c1cccnc1`, for which the growth was 92.1%. Take `Cn1cc(-c2nnc(-c3cn(C)c4ncccc34)s2)c2ccccc21`: the growth was 83.7%. With `C[C@@H]1C[C@H]2C(=O)O[C@@H](C)[C@H](NC(=O)[C@H](Cc3cc(F)cc(F)c3)NC(=O)Nc3ccc(Cl)cc3F)C(=O)N3C[C@H](O)C[C@H]3C(=O)N3CCN(C)C[C@H]3C(=O)N[C@@H](C)C(=O)N2C1`, the growth was 37.9%. In the case of `CC1(C)OC2[C@@H](CNC(=O)NC(=O)NC(=O)CI)O[C@@H](n3cnc4c(NC(=O)Nc5ccccc5)ncnc43)[C@H]2O1` (stereo not given in full), the growth is 98.7%. `CCCCCn1c(C)cc(/C=C\c2ccc3cc(C)ccc3[n+]2C)c1C`: the growth is -24.4% (active). On to `OC(c1ccc(Cl)cc1)(c1ccc(Cl)cc1)C(O)(c1ccc(Cl)cc1)c1ccc(Cl)cc1`, for which the growth was 68.6%.

`Nc1nc(SCc2cccc([N+](=O)[O-])c2)c2[nH]cnc2n1`: the growth was 99.9%.

As for `CCCCOC(=O)c1c(C)[nH]c(/C=C2\N=C(c3ccc[nH]3)C=C2OC)c1C`, the growth was -23.2% (active). As for `CCOc1ccc(/C=C(\C#N)c2cc3ccccc3[nH]2)cc1`, the growth is 66.4%.

On to `Cc1ccc(S(=O)(=O)Oc2ccc([N+](=O)[O-])cc2[N+](=O)[O-])cc1`, for which the growth is 123%. For the compound `C=C(C)[C@@H]1CC[C@]2(C)[C@H](CC=C3[C@@H]4[C@@H](C)[C@H](C)CC[C@]4(C(N)=O)CC[C@]32C)[C@@]1(C)CCC#N`, the growth was 5.08% [100 µM] (active).

Regarding `C#CC(OC(=O)N(C)C)(c1ccccc1)c1ccc(F)cc1` (stereo not given), the growth is 128%. In the case of `COc1cc2c(cc1OC(C)=O)C(=O)CCCC2`, the growth was 84.3%. On to `Cn1cc(-c2noc(C(=O)c3cn(C)c4ncccc34)n2)c2ccccc21`, for which the growth was 88.5%. Turning to `Cc1ccc2c(c1)/C(=N\N=C/c1cn(C(C)C)c3ccccc13)C(=O)N2`, the growth is 73.9%.

Consider `O=C(N=c1n(-c2ccccc2)nc2n1CCN2C1=NCCN1C(=O)c1ccc(Cl)cc1)c1ccc(Cl)cc1`, for which the growth was 82.7%. The same measure for `C#CCNC(=O)CC[C@@H](C)[C@H]1CC[C@H]2[C@@H]3CC[C@@H]4CC(=O)CC[C@]4(C)[C@H]3CC[C@]12C`: -28.3% [100 µM] (active).

Turning to `O=C1NC(=O)C(Cc2ccccc2)(Cc2ccccc2)N1`, the growth was 111%.

For the compound `COC(=O)[C@H](CC(C)C)NC(=O)NC(=O)NC(=O)CI`, the growth was 106%. `Nc1cc(NN=C(c2ccc(O)cc2)c2ccc(O)cc2)c([N+](=O)[O-])cc1[N+](=O)[O-]`: the growth is 71.4%. As for `C[N+](C)(C)c1ncnc2[n-]cnc12`, the growth is 95.6%. The same measure for `C=C(C)[C@@H]1CC[C@]2(C)[C@H](CC[C@@H]3[C@@H]([C@@](C)(O)CCC=C(C)C)CC[C@]32C)[C@@]1(C)CCC(=O)N1CCN(C)CC1`: -41.5% [100 µM] (active).

Turning to `CCOC(=O)c1cc(C#N)n2ncc3ccccc3c12`, the growth is 98.3%. On to `Nc1nc(Nc2ccccc2)c2ncn(Cc3cc4c(cc3Br)OCO4)c2n1`, for which the growth was 34.1%.

Take `CC(C)CSc1ncnc2nc[nH]c12`: the growth is 116%. On to `NC(=S)Cc1ccccc1`, for which the growth is 102%. Consider `COC(=O)c1cc2c(=O)[nH]cc3c2c(n1)CCC3`, for which the growth was 109%. Take `O=C(Nc1cccnc1)c1ccc2ccc3ccc(C(=O)Nc4cccnc4)nc3c2n1`: the growth is 46.4%.

As to `CCN(CC)CC(C)Nc1ccc(C)c2sc3ccccc3c(=O)c12` (stereo not given), the growth is 73.8%. `O=C1C(Cl)=C(Nc2ccc3cn[nH]c3c2)C(=O)c2ccccc21`: the growth is -50.4% (active). For the compound `CCn1cc(-c2[nH]c(=S)ncc2-c2ccc(Cl)cc2)c(-c2ccc(Br)cc2)n1`, the growth was 108%.

For the compound `C=C(C)[C@@H]1CC[C@]2(C(=O)NCCCN)CC[C@]3(C)[C@H](CC[C@@H]4[C@@]5(C)CC[C@H](O)C(C)(C)[C@@H]5CC[C@]43C)[C@@H]12`, the growth is -4.98% [100 µM] (active).
